Laboratory results reported in PubChem BioAssay (NCATS).
Records with an inconclusive call do not appear. Where a call stands in place of a potency, no number is given. Activity calls are given as the source filed them. Calls follow the shape of the dose curve; as a rule, active = well fitted inhibition curve with a large enough effect; inconclusive = small, poorly fitted or top-dose-only effect; inactive = flat fitted curve, though single readings scatter.

molecular target: Calcium and integrin-binding protein 1 (Homo sapiens) (UniProt Q99828); test: Primary qHTS for Identification of Calcium Integrin Binding Protein 1 (CIB1) Competitor (AID 1508620); settings: CIB1-GST / FITC-alphaIIb peptide fluorescence polarization; series mostly up to 114 µM;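 also: GST tagged CIB1 binding a fluorescein labelled alphaIIb integrin peptide tracer; top concentration of the series differs between compounds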
In short: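 Fluorescence polarization competition: CIB1-GST (1 uM final) preincubated with compound 15 min at room temperature, then FITC-labeled alphaIIb peptide (100 nM final) added for another 15 min. Polarization read at Ex 480/Em 540.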

Chain of Calcium and integrin-binding protein 1 (Homo sapiens) (Q99828 whole entry, looked up): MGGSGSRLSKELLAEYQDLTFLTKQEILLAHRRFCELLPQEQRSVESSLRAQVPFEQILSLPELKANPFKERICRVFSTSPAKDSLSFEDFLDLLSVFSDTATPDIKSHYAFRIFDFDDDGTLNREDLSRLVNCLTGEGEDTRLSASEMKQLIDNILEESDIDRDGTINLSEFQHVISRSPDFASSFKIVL

Row | Structure (SMILES) | Potency
1 | COC(=O)CC(O)CC(O)/C=C/c1c(C)ccc2c1C(OC(C)=O)CC(C)C2 (stereo not given) | inactive
2 | FC(F)(F)c1ccc(/C=C/c2nc(COc3ccc(CCCCn4ccnn4)cc3)co2)cc1 | inactive
3 | CC(C)(O)C1CC(=O)C2(C)C(CCC3(C)C(c4ccoc4)OC(=O)C4OC432)C12CCC(=O)OC2 (stereo not given) | inactive
4 | C=CC1(C)CC(O)C(C(=C)C(=O)OC)C(O)C1C(=C)CO (stereo not given) | inactive
5 | CC1(C)SCCN(S(=O)(=O)c2ccc(Oc3ccncc3)cc2)[C@H]1C(=O)NO | inactive
6 | CC1(C)CC[C@]23CO[C@@]4(CCC5[C@@]6(C)CC[C@H](O[C@@H]7OC[C@H](O[C@@H]8O[C@H](CO)[C@@H](O)[C@H](O)[C@H]8O[C@@H]8OC[C@@H](O)[C@H](O)[C@H]8O)[C@H](O)[C@H]7O)[C@@](C)(CO)C6CC[C@@]5(C)[C@]4(C)CC2=O)[C@@H]3C1 (stereo not given in full) | inactive
7 | C/C=C(\C)C(=O)OC1C(C)C2(O)C(C=C(CO)CC3(O)C(=O)C(C)=CC32)C2C(C)(C)C12OC(C)=O (stereo not given) | inactive
8 | COC(=O)c1ccnc(-c2cc(C(=O)Nc3ccc(C4(N)CC4)cc3)ccn2)c1 | inactive
9 | CC(C)CCCCC(=O)N[C@@H](CO)C(=O)N[C@@H](CC(C)C)C(=O)[C@@]1(CO)CO1 | inactive
10 | COc1ccc(NC(=O)C2C[C@H](C)CC[C@H]2C(C)C)cc1 (stereo not given in full) | inactive
11 | CC(=O)OC(C)(C)/C=C/C(=O)C(C)(O)C1C(O)CC2(C)C3CC=C(C(C)(C)C(=O)O)C(CC(=O)O)C3(C)C(=O)CC12C (stereo not given) | inactive
12 | CC(=O)OC1C(=O)C2C3OCC4=C3[C@@](C)(CC[C@@H]4O)CC[C@]2(C)[C@H]1C(C)C (stereo not given in full) | inactive
13 | C=C1CCC2[C@](C)(CCC[C@@]2(C)C=O)[C@H]1CC/C(C)=C/CO (stereo not given in full) | inactive
14 | CC12CCC3C1C(c1c(cc(O)c(C(=O)c4ccccc4)c1O)O2)C3(C)C (stereo not given) | inactive
15 | COC1=CC(=O)C=C(C)C12Oc1c(Cl)c(OC)cc(OC)c1C2=O (stereo not given) | inactive
16 | CC(=O)OC1CC2(C)C(CCC(C)C23Cc2c(O)cc(CO)c(C=O)c2O3)C(C)(C)C1O (stereo not given) | inactive
17 | CC(=O)OC1CCC2(C)C(CCC3(C)C2CC=C2C4C(C)C(C)CCC4(C)CCC23C)C1(C)C(=O)O (stereo not given) | inactive
18 | CCC/C=C/c1cc2c(C=O)c(O)c(CC=C(C)C)cc2o1 | inactive

Row | Structure (SMILES) | Potency
19 | Clc1ncoc1-c1c[nH]c2ccccc12 | inactive
20 | CCCCCCCOc1cc2c(cc1/C(C)=C/c1ccc(C(=O)O)cc1)C(C)(C)CCS2(=O)=O | inactive
21 | COc1ccc(CN2CCN(CCCSc3cc(C(C)(C)C)c(O)c(C(C)(C)C)c3)CC2)c(OC)c1OC | inactive
22 | CCn1c(=O)n([C@H]2CCCN(c3nccc(-c4cc5ccccc5o4)n3)C2)c2ccccc21 | inactive
23 | CCC(CC)C(=O)OC12C(OC(=O)C(C)C)C(C)C3(O)C(C=C(CO)CC4(O)C(=O)C(C)=CC43)C1C2(C)C (stereo not given) | inactive
24 | CNCCC(c1cccs1)c1ccc(O)c2ccccc12 (stereo not given) | inactive
25 | CNCCN1CCC(c2cc(CN(C)C(=O)c3cccc(Oc4ccccc4)c3)ccn2)CC1 | inactive
26 | CC(C)(O)/C=C/C(=O)[C@](C)(O)[C@H]1[C@H](O)C[C@@]2(C)[C@@H]3CC=C4[C@@H](C[C@H](O[C@@H]5O[C@H](CO)[C@@H](O)[C@H](O)[C@H]5O)C(=O)C4(C)C)[C@]3(C)C(=O)C[C@]12C | inactive
27 | CC#C[C@@H](CC(=O)O)c1ccc(OCc2cccc(-c3ccc(C(F)(F)F)cc3)c2)cc1 | inactive
28 | CC(=O)OC/C(=C/C(=O)O)CC[C@@H]1C(C=O)=CC[C@@H]2C(C)(C)CCC[C@@]12C | inactive
29 | CC(=O)Nc1cccc(-c2csc(Nc3cc(C)ccn3)n2)c1 | inactive
30 | CN(C)N(C)C(=O)[C@@]1(Cc2ccccc2)CCCN(C(=O)[C@@H](Cc2c[nH]c3ccccc23)NC(=O)C(C)(C)N)C1 | inactive
31 | NC(N)=N/N=C/c1ccccc1Cl | inactive
32 | Cn1nc(C(C)(C)C)cc1C(=O)N[C@@H](Cc1cccc(Cl)c1)C(=O)NCC#N | inactive
33 | Cc1cc(C)c(S(=O)(=O)n2cc(C)cc2C)c(C)c1 | inactive
34 | C=C1CC[C@@H]2[C@](C)(CO)[C@H](O)CC[C@@]2(C)[C@@H]1C/C=C1/C(=O)OCC1OC(=O)/C(=C/CO)C(O)C[C@@H]1C(=C)CC[C@@H]2[C@](C)(CO)[C@H](O)CC[C@]21C (stereo not given in full) | inactive
35 | COc1c(C(O)CC(C)C)ccc2c1C(=O)OCc1cc(C)cc(O)c1O2 (stereo not given) | inactive
